# Assay results taken from PubChem BioAssay (NCI).
# This is part of a sample that, as a whole, favours compounds with a hit. Of some 83,000 tested, about 20% had one in any assay.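 Interpretation: 100, growth as untreated; towards 0, rising growth inhibition; 0, no net growth; 0 to -100, cell death. Compounds scoring below 10 were considered active.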 Unmarked numbers belong to inactive results. Activity calls are given as the source filed them.
# Assays:
# Experiment in all cases: NCI-60 one-dose screen, 48 h (100 = growth as untreated, 0 = no growth, -100 = all killed)
# K-562 leukemia = conditions: 10 µM unless noted
# MALME-3M melanoma = conditions: 10 µM unless noted
# MDA-MB-231 breast = conditions: 10 µM unless noted
# RXF 393 renal = conditions: 10 µM unless noted
# SF-268 CNS = conditions: 10 µM unless noted
# SF-295 CNS = conditions: 10 µM unless noted
# SF-539 CNS = conditions: 10 µM unless noted
# UACC-257 melanoma = conditions: 10 µM unless noted
# M14 melanoma = conditions: 10 µM unless noted
# HCT-15 colon = conditions: 10 µM unless noted
# HT29 colon = conditions: 10 µM unless noted
# SNB-75 CNS = conditions: 10 µM unless noted
# SNB-19 CNS = conditions: 10 µM unless noted
# U251 CNS = conditions: 10 µM unless noted
# PC-3 prostate = conditions: 10 µM unless noted
# SK-MEL-5 melanoma = conditions: 10 µM unless noted
# UACC-62 melanoma = conditions: 10 µM unless noted
# LOX IMVI melanoma = conditions: 10 µM unless noted
# SK-MEL-28 melanoma = conditions: 10 µM
# SK-MEL-2 melanoma = conditions: 10 µM unless noted
SMILES,growth (K-562 leukemia),growth (MALME-3M melanoma),growth (MDA-MB-231 breast),growth (RXF 393 renal),growth (SF-268 CNS),growth (SF-295 CNS),growth (SF-539 CNS),growth (UACC-257 melanoma),growth (M14 melanoma),growth (HCT-15 colon),growth (HT29 colon),growth (SNB-75 CNS),growth (SNB-19 CNS) [%],growth (U251 CNS),growth (PC-3 prostate),growth (SK-MEL-5 melanoma),growth (UACC-62 melanoma),growth (LOX IMVI melanoma),growth (SK-MEL-28 melanoma),growth (SK-MEL-2 melanoma)
CCN1CCN(c2cc(C)c3cc(NC(=O)c4ccc(OC)c(OC)c4)ccc3n2)CC1,7.23% (active),39.7%,47.9%,31.1%,50.8%,32%,45.2%,57.9%,30.2%,30.3%,13%,66.9%,58.1,45.6%,49.2%,19.4%,27.3%,33.4%,51.9%,50.7%
Nc1ccccc1-c1ccc(-c2ccc(Cl)cc2)c2c1[nH]c1ccccc12,58.9%,90.2%,62.2%,53.4%,64.8%,88.2%,86.3%,81%,49.3%,73.2%,67.4%,83%,81.8,70.6%,14.1%,86.9%,60.3%,72.5%,97.1%,79.6%
Cc1cccc2c(=O)c3c(sc12)c(NCCCNCCO)nc1ccccc13,-51.3% (active),26.9%,-1.61% (active),43.3%,52.1%,74.7%,59.4%,91.6%,35.1%,0.41% (active),-24.1% (active),23.8%,64.7,28.7%,43.6%,59%,60.2%,-88.2% (active),32.9%,91.2%
O=C(COc1cc(O)c2c(=O)cc(-c3ccccc3)oc2c1)Nc1ccccc1,95.3%,97.7%,72.9%,98.3%,91%,101%,91%,97.3%,85.4%,96%,106%,88%,87.4,93.7%,86.2%,99%,93.7%,89.6%,107%,96.6%
COC(=O)/C(CCC=C(C)C)=C1\[C@@H](OC(C)=O)C[C@@]2(C)[C@H]1CC(=O)[C@H]1[C@@]3(C)CC[C@H](NCc4ccccc4)[C@@H](C)[C@@H]3CC[C@@]12C,28.8%,92.5%,90.5%,69.4%,79.6%,98.2%,82.9%,99.7%,89.7%,72.1%,37.8%,83.2%,95.7,74%,70.4%,89.6%,86.7%,81.8%,96.7%,106%
COc1cc(/C=C/C(=O)c2ccc(Nc3nc(NCCO)nc(N4CCOCC4)n3)cc2)cc(OC)c1OC,10.7%,40%,32.9%,6.75% (active),17.5%,66.6%,-5.44% (active),48.8%,26.8%,2.16% (active),5.79% (active),10.4%,30.5,14.6%,31%,10.5%,-31.7% (active),11.1%,48.4%,50.6%
OC(CNC1CCCCC1)Cn1c2ccc(I)cc2c2cc(I)ccc21 (stereo not given),54.4%,68.9%,56.3%,78.3%,91.8%,47.2%,77.5%,84.8%,68.7%,65.7%,95.7%,50.4%,86,72.6%,62.5%,67.7%,64.8%,77.4%,81.3%,97%
COc1ccccc1C(=O)O/N=C(\N)Cc1cccc2ccccc12,75.7%,23.6%,77.3%,102%,80.9%,52.2%,97.2%,73.9%,86.3%,75.7%,77.7%,67%,87.7,90.9%,78.6%,70.4%,83.3%,70.6%,114%,89.6%
CCC1=C[C@@H]2CN(C1)Cc1c([nH]c3ccccc13)[C@@](C(=O)OC)(c1cc3c(cc1OC)N(C)[C@H]1[C@@](O)(C(=O)OC)[C@H](OC(C)=O)[C@]4(CC)[C@@H]5C[C@@H]5CN5CC[C@]31[C@@H]54)C2,-10% (active),-63.9% (active),-45.4% (active),29.5%,8.9% (active),20.1%,-17.5% (active),32.8%,-22.3% (active),13.4%,-23.3% (active),3.05% (active),55.7,7.9% (active),22.5%,-79.9% (active),12.6%,3.68% (active),14.4%,10.4%
COC(=O)C1=C(C)NC(C)=C(C(=O)OC)C(N2C(=O)CCC2=O)C1 (stereo not given),35.8%,80.8%,95.8%,104%,93.9%,118%,103%,66.5%,85%,78.4%,98.5%,77.3%,99.9,87.7%,84.6%,102%,83.8%,82.4%,95.5%,99.1%
O=C(NCCCN1CCC(N2CCCCC2)CC1)C1=Cc2cc(Br)ccc2OC1,14.8%,97.9%,17.6%,52.3%,50.2%,3.29% (active),87.4%,59.8%,38.7%,41.1%,17.9%,44.7%,58.8,37%,17.5%,68%,53.6%,31.3%,80.9%,35.5%
COC(=O)/C(CCC=C(C)C)=C1\[C@@H](OC(C)=O)C[C@@]2(C)[C@H]1C[C@@H](O)[C@H]1[C@@]3(C)CC[C@H](NCc4ccccc4)[C@@H](C)[C@@H]3CC[C@@]12C,11%,68%,63.6%,49.6%,64.1%,85.7%,70%,75.4%,49.8%,31%,14.8%,65.1%,81.9,49.2%,31.3%,59.4%,69.3%,47.3%,74.6%,94.4%
O=C1C(=O)c2c(ccc3ccccc23)-c2ccccc21,8.29% (active),-83.8% (active),-7.61% (active),22%,1.97% (active),109%,-53.5% (active),-37.4% (active),-44.6% (active),-27.6% (active),61.5%,26.2%,18.9,1.64% (active),5.79% (active),-69.9% (active),-25.2% (active),-33.2% (active),3.64% (active),-68.8% (active)
O=c1oc2ccc(I)cc2c(=O)n1-c1ccc(Cl)cc1F,4.68% (active),-21.2% (active),-12.6% (active),4.98% (active),12%,-48.1% (active),7.99% (active),-15.1% (active),9.12% (active),2.13% (active),63.6%,-12.3% (active),20.8,0.686% (active),-0.803% (active),-87.2% (active),-15.8% (active),13%,10.9%,-28.6% (active)
O=C(Nc1ccc(Cl)cc1F)c1cc(Br)ccc1O,8.83% (active),-16.9% (active),-26.1% (active),7.94% (active),13.6%,-48.3% (active),7.34% (active),-15.8% (active),8.91% (active),4.84% (active),42.4%,-13.6% (active),20.4,1.1% (active),-0.306% (active),-87.2% (active),-21.8% (active),16.1%,13.2%,-16.3% (active)
